High-throughput results (PubChem)
Cruzain Triton – blocks cruzain activity in presence of Triton detergent; P25779; purified cruzain, Z-FR-AMC fluorescence, 0.01% Triton; Potency, µM, hits mostly inhibitors; actives 0.43% (n = 200,000); AID 1478; further: nearly all actives have a fitted effect of over 40% in size
Target sequence (P25779 123-467 limits assumed): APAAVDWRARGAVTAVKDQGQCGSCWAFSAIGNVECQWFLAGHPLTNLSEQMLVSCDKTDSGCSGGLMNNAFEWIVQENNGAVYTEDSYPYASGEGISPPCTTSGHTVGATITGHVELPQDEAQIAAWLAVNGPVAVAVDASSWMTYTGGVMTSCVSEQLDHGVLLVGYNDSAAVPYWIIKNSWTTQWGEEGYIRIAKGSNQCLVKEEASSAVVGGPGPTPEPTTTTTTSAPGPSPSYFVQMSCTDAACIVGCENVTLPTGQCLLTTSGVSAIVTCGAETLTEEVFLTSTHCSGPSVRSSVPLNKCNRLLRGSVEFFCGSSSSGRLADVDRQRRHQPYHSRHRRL
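Cruzain (1.5 nM) preincubated 15 min at RT with compound in 100 mM sodium acetate pH 5.5, 5 mM DTT, 0.01% Triton X-100. Reaction started with 2 uM Z-FR-AMC; AMC fluorescence (ex 360/em 450 nm) change over 60 s gave rate.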
Cruzain inh noDet – blocks cruzain activity in detergent-free assay. Potency, µM, usual class: inhibitors. actives 2.3% (n = 200,000). purified cruzain, Z-FR-AMC fluorescence, no detergent. P25779; further: nearly all actives have a fitted effect of over 40% in size
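Purified cruzain at 1.5 nM, pre-incubated 15 min with compound at room temperature in 100 mM sodium acetate pH 5.5, 5 mM DTT, 0.00005% Triton X-100. Reaction started with 2 uM Z-FR-AMC; AMC fluorescence increase over 60 s gives rate.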
Papain counter – papain (Carica papaya) inhibition counter-screen; shares compounds with Cruzain Triton; purified papain, Z-FR-AMC fluorescence cleavage; Potency, µM, usual class: inhibitors; actives 41% (n = 410); AID 2161; further: nearly all actives have a fitted effect of over 35% in size
Target sequence (P00784 whole entry, looked up): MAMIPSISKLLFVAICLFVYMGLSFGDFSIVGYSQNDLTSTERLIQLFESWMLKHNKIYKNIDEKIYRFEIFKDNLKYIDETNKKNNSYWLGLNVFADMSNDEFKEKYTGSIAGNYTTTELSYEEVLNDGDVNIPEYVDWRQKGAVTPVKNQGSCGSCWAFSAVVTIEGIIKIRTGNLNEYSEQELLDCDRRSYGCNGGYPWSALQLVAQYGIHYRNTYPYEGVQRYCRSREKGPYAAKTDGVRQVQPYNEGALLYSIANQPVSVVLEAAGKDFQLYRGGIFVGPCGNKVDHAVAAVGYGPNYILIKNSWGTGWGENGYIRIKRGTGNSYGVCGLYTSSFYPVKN
Large screens that a line does not name were inactive (follow-up assays come after a bar, where shown); ! = not active in a repeat. This is a sample that favours compounds with a hit; in the whole collection about 2.4% have one here. The call rests on the fitted dose curve; in most records, active means well fitted curve in the direction sought with a large enough effect; inconclusive means small, poorly fitted or top-dose-only effect, or another doubt; inactive means no such curve, though single readings can be large; an effect the other way counts as inactive or inconclusive.

Cc1cccc(C(=O)N/N=C/c2ccncc2)c1	none
Cc1nc(-c2ccc(C)c(S(=O)(=O)N3CCC(C(=O)NCc4ccc(Cl)cc4)CC3)c2)no1	none
COCCNC(=O)CSc1nc(-c2cc(OC)c(OC)c(OC)c2)[nH]c1-c1ccc(Cl)cc1	Cruzain inh noDet inconclusive
COc1ccc2[nH]c(=O)c(CN(CCO)S(=O)(=O)c3c(C)ccc4nsnc34)cc2c1	none
C/C(CC(=O)Nc1ccc(Cl)c(Cl)c1)=N\NC(N)=S	Cruzain Triton 0.5µM, Cruzain inh noDet 0.32µM | Papain counter inactive
CCc1ccc2[nH]c(=O)c(CN(Cc3ccccc3)Cc3nnnn3C(C)(C)C)cc2c1	none (no result: Cruzain Triton, Cruzain inh noDet) | Papain counter inactive
CCOc1ccc(NC(=O)CSc2nc(C)c(C(=O)Nc3ccccc3)c(-c3ccc(Cl)cc3)c2C#N)cc1	none
COc1ccc(-c2cc(C(=O)Oc3ccc(Br)cc3)c3ccccc3n2)cc1	Cruzain inh noDet inconclusive
CCN(CC)c1nc(C#N)nc(N(CC)CC)n1	Cruzain Triton 13µM, Cruzain inh noDet 16µM | Papain counter 5µM
O=[N+]([O-])c1ccccc1S(=O)(=O)NCC1CCC(CNCC2CCc3ccccc3C2)CC1 (stereo not given)	none | Papain counter inactive
CNC(=O)c1ccc2nc(-c3ccccc3)c(-c3ccccc3)nc2c1	none (no result: Cruzain Triton, Cruzain inh noDet) | Papain counter inactive
CCCN(CCC)c1nc(N)nc(C#N)n1	none (no result: Cruzain Triton, Cruzain inh noDet) | Papain counter 2µM
Cc1ccc(N2C(=O)CSC23C(=O)N(Cc2ccccc2F)c2ccccc23)cc1F (stereo not given)	none
COc1ccc(NC(=O)CSc2nc3c(c(=O)n2-c2ccccc2OC)SCC3)cc1	none
Cc1cc(C)c(Cn2c3ccccc3c3cnn(CC(=O)NC4CCC(C)CC4)c(=O)c32)c(C)c1 (stereo not given)	Cruzain inh noDet 2µM
Cc1noc(Cn2c(=O)c3cc4c(cc3n(CC(=O)Nc3ccc(C(C)C)cc3)c2=O)OCO4)n1	none
C#CCOc1c(Br)cc(C2C(C(=O)OC)=C(C)NC3=C2C(=O)c2ccccc23)cc1OCC (stereo not given)	none
Cc1ccc(-n2c(CCC(=O)O)ccc2-c2cccs2)cc1Cl	none
COCC(C)NC(C(=O)Nc1ccc(C)c(Cl)c1)c1ccccc1 (stereo not given)	none
Cc1ccc(/C=N/Nc2nc3ccccc3[nH]2)s1	none
O=C(O)c1ccc(N2C(=O)CC(SC(=Nc3ccccc3)Nc3ccccc3)C2=O)cc1 (stereo not given)	none
CC[C@H](C)C(=O)O[C@H]1CCC=C2C=C[C@H](C)[C@H](CC[C@@H]3C[C@H](O)CC(=O)O3)C21 (stereo not given in full)	Cruzain inh noDet inconclusive
NC(=S)N/N=C/c1ccc(-c2ccc(Cl)c(Cl)c2)o1	Cruzain Triton 0.63µM, Cruzain inh noDet 0.63µM | Papain counter 6.3µM
C=Cn1ccnc1P(=S)(c1ccc2c(c1)c1ccccc1n2CC)c1nccn1C=C	Cruzain inh noDet inconclusive | Papain counter inactive
CCCCCCOC(=O)C(C#N)c1nc2ccccc2nc1N1CCCCC1 (stereo not given)	Cruzain inh noDet 25µM
CC(C)(C)c1ccc(-c2nc(SCCCOc3ccccc3)n3[nH]c(=O)cc3n2)cc1	Cruzain inh noDet 13µM
O=C(Cn1ncc2c(=O)oc3ccccc3c21)Nc1cc(F)ccc1F	none
Cc1ccc(S(=O)(=O)N[C@@H](Cc2ccccc2)C(=O)CCl)cc1	Cruzain Triton 7.1µM, Cruzain inh noDet 3.2µM | Papain counter 16µM!
CCC(C(=O)NC1CCCCC1)n1c(SCc2ccccc2F)nc2ccncc21 (stereo not given)	Cruzain Triton 13µM, Cruzain inh noDet inconclusive | Papain counter 28µM
Cc1ccc(C(=O)CSc2nc3cc(S(=O)(=O)N4CCOCC4)ccc3o2)cc1	none
COc1ccc(OCC(O)CN2CCC(CN3C(=O)c4cccc5cccc(c45)C3=O)CC2)cc1 (stereo not given)	none
O[N+]1=CC=CCC1=S.On1ccccc1=S.[Zn]	Cruzain Triton 3.2µM, Cruzain inh noDet 2.5µM
CCOc1nc(C#N)nc(N(c2ccccc2)c2ccccc2)n1	none (no result: Cruzain Triton, Cruzain inh noDet) | Papain counter inactive
CCN(c1ccccc1)c1nc(C#N)nc(N(CC)c2ccccc2)n1	none (no result: Cruzain Triton, Cruzain inh noDet) | Papain counter 3.2µM
COc1ccc(N2CCN(C(=O)CCc3c(C)nc4cc(-c5cccc(F)c5)nn4c3C)CC2)cc1	none
CCc1ccc(S(=O)(=O)Nc2cccc(-c3ccc(N4CCC(C)CC4)nn3)c2)s1	Cruzain inh noDet inconclusive
COc1ccc(NS(=O)(=O)c2cc(NC(=O)/C=C/c3cccs3)ccc2N2CCOCC2)cc1	Cruzain inh noDet inconclusive
NC(=S)N/N=C/c1ccc(-c2cc(Cl)ccc2Cl)o1	Cruzain Triton 0.71µM, Cruzain inh noDet 0.63µM | Papain counter 4.5µM
Cc1ccc(C(=O)COC(=O)c2cc(-c3cccs3)nc3ccccc23)cc1	Cruzain inh noDet inconclusive
O=C(Nc1ccc(O)c(-c2nc3ccccc3o2)c1)C1(c2ccc([N+](=O)[O-])cc2)CCCC1	Cruzain inh noDet 4µM | Papain counter inactive
CC1Cc2ccccc2N1C(=O)CSc1nc2ccc(NC(=O)COc3ccccc3)cc2s1 (stereo not given)	none
NC(=S)N/N=C\c1ccc(-c2cccc(Cl)c2Cl)o1	Cruzain Triton 0.63µM, Cruzain inh noDet 0.63µM | Papain counter 2.8µM
CC1CCCN(c2ccc(C(=O)OCC(=O)N3c4ccccc4Sc4ccccc43)cc2[N+](=O)[O-])C1 (stereo not given)	Cruzain inh noDet 4µM | Papain counter inactive
O=C(O)c1cccc(Cn2c(Cl)c(/C=N/NC(=O)c3ccccc3)sc2=O)c1	none
COc1ccc(Cl)cc1NC(=O)C1CCCN(S(=O)(=O)c2ccc3c(c2)CCCC(=O)N3)C1 (stereo not given)	Cruzain inh noDet inconclusive
Cc1cccc(N2C(=O)N(Cc3cccc(C#N)c3)c3ccccc3S2(=O)=O)c1	Cruzain inh noDet inconclusive
Cc1cc(C(=O)CSc2nnc(-c3ccc(F)cc3)o2)c(C)n1CC1COc2ccccc2O1 (stereo not given)	Cruzain inh noDet 16µM
CCOC(=O)c1sc(Nc2nc3cc4c(cc3s2)OCO4)cc1C	Cruzain inh noDet 25µM
Clc1ccc(CCNC(c2nnc(-c3ccccc3)o2)c2ccccc2Cl)cc1 (stereo not given)	none
C(=N\Nc1nc2ccccc2s1)/c1cccs1	none
CCC(C)NC(=O)c1ccc2nc(-c3ccco3)c(-c3ccco3)nc2c1 (stereo not given)	none (no result: Cruzain Triton, Cruzain inh noDet) | Papain counter 16µM
CC/C=C1/N=C2C(=O)N(C)C(=O)N=C2N(C)N1	none (no result: Cruzain Triton, Cruzain inh noDet) | Papain counter inactive
Cn1nc(-c2ccc(F)cc2)nc2c(=O)n(C)c(=O)nc1-2	none (no result: Cruzain Triton, Cruzain inh noDet) | Papain counter inactive
c1ccc2c(c1)ccc1cc3c(ccc4ccccc43)cc12	none
O=C(NC(=S)Nc1cccc(Cl)c1N1CCCC1)c1ccc(-c2cccc([N+](=O)[O-])c2)o1	Cruzain inh noDet 3.2µM | Papain counter inactive
COc1ccc(C(=O)NCC(=O)OCC(=O)c2ccc3c(c2)OCCO3)cc1	Cruzain Triton 16µM, Cruzain inh noDet 13µM
C/C(CC(=O)Nc1cc(Cl)ccc1Cl)=N\NC(N)=S	Cruzain Triton 1µM, Cruzain inh noDet 1µM | Papain counter 2.8µM
COc1ccc(/C=C(\C#N)C(=O)OCC(=O)Nc2c(C)cccc2C)cc1	Cruzain inh noDet inconclusive
Cc1cccc(C)c1NC(=O)CN1C(=O)c2ccccc2Sc2ncccc21	Cruzain inh noDet inconclusive
COc1ccccc1N(O)C1CC(=O)N(c2ccc(Br)cc2)C1=O (stereo not given)	Cruzain inh noDet inconclusive
Cn1c(=O)n(-c2ccc(Br)cc2F)c(=O)c2sc3ccccc3c21	none
CCN1C(=O)c2c(C)nc3ccccc3c2C1=O	none
COc1ccc2cc3cc(C(=O)NCCCN4CCOCC4)oc3nc2c1	Cruzain Triton 32µM, Cruzain inh noDet inconclusive | Papain counter 16µM
COc1cccc(N2CC(NC(=O)c3cc(Cl)ccc3OC)CC2=O)c1 (stereo not given)	none
CC(=O)n1cc(/C=C2/N=C(c3ccccc3)OC2=O)c2ccccc21	Cruzain Triton 4.5µM, Cruzain inh noDet 20µM | Papain counter 1.6µM
NC(=Nc1ccccc1)NC(=O)c1nc(Cl)c(N)nc1N	Cruzain inh noDet inconclusive
Cn1nc(-c2ccc(Cl)cc2)nc2c(=O)n(C)c(=O)nc1-2	Cruzain Triton 1.6µM, Cruzain inh noDet 1.6µM | Papain counter inactive
CCOC(=O)c1ccc(-c2ccc(/C=C(\C#N)C(=O)Nc3c(C)cccc3Cl)o2)cc1	none
